This is part of a sample that, as a whole, favours compounds with a hit. Of some 79,000 tested, about 15% had one in any assay. Unmarked numbers belong to inactive results. The source made the active and inactive calls. Rule as the data show it: active = growth inhibition above about 70%; inactive = the rest.
How the values were obtained:
[1] = NCI Yeast Anticancer Drug Screen. Data for the rad50 strain (AID 155);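 also: 0% = growth of vehicle-only cultures of the same strain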; conditions: S. cerevisiae rad50 strain growth inhibition; at 50.0 µM; active compounds read high
Summary of the method: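 DNA repair mutant yeast, compound exposure, growth read-out; inhibition is taken relative to vehicle.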

[2] = NCI Yeast Anticancer Drug Screen. Data for the mec2-1 strain (AID 157); conditions: S. cerevisiae mec2-1 strain, at 50.0 µM, active compounds read high
Summary of the method: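 Yeast mec2-1 mutant treated with compound. Readout: growth inhibition vs vehicle controls.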

[3] = NCI Yeast Anticancer Drug Screen. Data for the sgs1 mgt1 strain (AID 161);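 also: 0% = growth of cultures given vehicle only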; conditions: S. cerevisiae sgs1 mgt1 strain, at 50.0 µM, active compounds read high
Summary of the method: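 Mutant yeast exposed to compound; growth scored against vehicle-only wells.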

[4] = NCI Yeast Anticancer Drug Screen. Data for the cln2 rad14 strain (AID 165);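 also: 0% = growth equal to vehicle treated cultures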; conditions: S. cerevisiae cln2 rad14 strain, at 50.0 µM, active compounds read high
Summary of the method: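 cln2 rad14 yeast strain; compound exposure; growth inhibition read vs vehicle controls.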

[5] = NCI Yeast Anticancer Drug Screen. Data for the bub3 strain (AID 167); conditions: S. cerevisiae bub3 mutant strain, at 50.0 µM, active compounds read high
Summary of the method: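 In this screen, a yeast mutant lacking normal mitotic checkpoint function is challenged with compound. Relative growth versus vehicle gives the inhibition value.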

[6] = NCI Yeast Anticancer Drug Screen. Data for the mlh1 rad18 strain (AID 175); conditions: S. cerevisiae mlh1 rad18 strain growth inhibition; at 50.0 µM; active compounds read high
Summary of the method: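 Yeast w/ defined DNA-repair lesions; compound exposure; growth vs vehicle controls → % inhibition.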

SMILES | growth inhibition [1] | growth inhibition [2] | growth inhibition [3] | growth inhibition [4] | growth inhibition [5] | growth inhibition [6]
CC(C)n1nnnc1-c1ccccc1 | -6.45% | -8.5% | 2% | -15.9% | -3.1% | 1.15%
[Co].[O-]c1cccnc1C=Nc1ccccc1.[OH3+] | 24.8% | 31.6% | 37.4% | 30.9% | 33.9% | 21.9%
CC(=O)Nc1cc2c(cc1Br)-c1ccccc1C2=O | -15% | -3.5% | 15.4% | -31.7% | 9.45% | -2.15%
Cc1cccc(C)c1N=Nc1ccc(O)c(CN(C)C)c1 | -6.2% | -14.7% | -12.1% | -3.6% | 22.6% | -8.85%
COC(=O)N/N=C(\c1ccc(OC)cc1)C(c1ccc(OC)cc1)C1(O)C(=O)Nc2c(C)cc(Cl)cc21 (stereo unspecified) | 20.1% | 14.8% | -4.35% | -30.6% | 18.6% | 18.6%
Oc1ccc(Br)cc1C1Nc2ccccc2S1 (stereo unspecified) | 0.65% | 6.15% | 0.4% | -28.3% | 5.15% | -1.85%
CSc1n[nH]c(NC(=O)c2ccccc2Cl)n1 | -0.9% | 0.45% | 1.5% | -33.2% | -3.1% | 7.95%
COc1c(F)c(F)c(/C(O)=C\c2nc3ccccc3[nH]c2=O)c(F)c1F | -19.6% | -22.9% | -17.4% | 13.6% | -2.05% | -11.3%
CCOC1(COP(=O)(OCc2ccccc2)OCc2ccccc2)COC(COP(=O)(OCc2ccccc2)OCc2ccccc2)(OCC)CO1 (stereo unspecified) | -30.1% | -25.6% | -16.2% | 2.2% | -3.75% | -22.8%
CCCCCCCCCCCC[Si](c1ccccc1)(c1ccccc1)c1ccccc1 | 9.3% | 6.2% | 26.1% | 22.9% | 1% | 24.5%
C=Cc1ccc(C)[n+](C[Si](C)(C)O[Si](C)(C)C[n+]2cc(C=C)ccc2C)c1 | -18.9% | -11.1% | -26.1% | -4.2% | -10.8% | 9%
O=S(=O)(O)C(CO)c1ccccc1 (stereo unspecified) (tested in a mixture with another compound) | 5.75% | 1.5% | -12.9% | -31.2% | -28.7% | 0.9%
N#C[C@H]1CC2C=CC1C2 (stereo partly specified) | 12.2% | -20% | 0.7% | 8.2% | 0.8% | 15.7%
C/C(=N/NS(=O)(=O)c1ccc(C)cc1)C(=NO)/C(C)=N\NS(=O)(=O)c1ccc(C)cc1 | 55.6% | 70.2% (active) | 45.4% | 86.2% (active) | 49.9% | 60.5%
Brc1cc2c(cc1C=NC1CCCCC1)OCO2 | 25.6% | 22.8% | -4.05% | 6.8% | 18.8% | 43.7%
Nc1c(Cl)cc(C(=O)NC2CC2)cc1Cl | -13.1% | -27.8% | -11.2% | -4.8% | -26.6% | -24.9%
COc1ccccc1C1OC2=C(Nc3ccc([N+](=O)[O-])cc3N2)C1=O (stereo unspecified) | 12.2% | 10.4% | 27.9% | 16.6% | 16.9% | 28.1%
CCOC(=O)CN=NNc1ccccc1C(C)=O | 21.4% | 7.45% | 10.9% | -3.3% | 3.05% | 38.4%
O=C(CCl)NCCc1ccccc1 | 17.5% | 5.6% | -0.4% | 12.8% | 24.8% | 1.1%
CC(C)N(CCN1CCCCC1)c1ccccn1 | -0.9% | 18.2% | 7.2% | -75.5% | 10.3% | 14.9%
CC1=C(C(=O)Nc2ccccc2C)C(c2ccc(C3C(C(=O)Nc4ccccc4C)=C(C)NC(C)=C3C(=O)Nc3ccccc3C)cc2)C(C(=O)Nc2ccccc2C)=C(C)N1 | 65.7% | 65% | 61.2% | 47.8% | 21.6% | 84.6% (active)

SMILES | growth inhibition [1] | growth inhibition [2] | growth inhibition [3] | growth inhibition [4] | growth inhibition [5] | growth inhibition [6]
CCc1ccccc1NC(=O)N1CCOCC1 | -8.45% | -27.9% | -1.55% | 3.05% | -4.15% | -7.15%
Cc1ccc(NC(=O)c2cc3c(cc2Cl)Sc2nccn2S3(=O)=O)cc1 | 21.7% | 11.3% | 12.7% | -25.9% | 11.4% | 39.1%
CC(=O)NCCc1nc(-c2nc(C(=O)NCCC(C)C)cs2)cs1 | 14.1% | 16.6% | -2% | -23.4% | 6.8% | 5.9%
O=S(Cc1ccccc1)/C(=C/NC(=S)N=Nc1c(O)[nH]c2ccccc12)c1ccccc1 (stereo unspecified) | 15.3% | -11.1% | 14.2% | 33.2% | -4.1% | -3.1%
Cc1cnn(-c2ccccc2)[n+]1[O-] | 0.65% | 11.5% | 9.5% | -28.8% | 9.6% | 6.4%
CCOC(=O)c1c(N2CCCC2)ncn(Cc2ccccc2)c1=S | 0.7% | 12.4% | 3.9% | -7.75% | 8.3% | -5%
Cc1ccc(S(=O)(=O)c2ccc(C(=O)O)cc2)cc1 | 8.1% | 10.4% | 10.8% | -6.05% | 4.05% | 17%
OC1c2cc(Br)ccc2-c2c(F)cc(Br)cc21 (stereo unspecified) | 4.9% | -6.75% | -5.3% | 4.65% | 1.9% | -10.9%
COc1ccc(C(=O)c2ccccc2C(=O)c2ccc(OC)cc2)cc1 | -22.1% | 16.1% | -1.4% | -37.8% | -7.7% | 6.95%
CN1CCCCC1=O | -0.15% | -2.6% | 6.15% | 8.65% | 8.65% | 9.8%
CCCCN(C(C)=O)c1ccccc1 | -8.8% | 9.45% | 4.2% | -6.15% | -9.4% | 1.1%
COc1cc(C=O)ccc1OC(=O)Nc1cccc(C(C)=O)c1 | 4.7% | 23.6% | 15.9% | 7.65% | 18.9% | -18.6%
O=C1CCCCC1C(Nc1ccccc1)c1ccccc1 (stereo unspecified) | 2.95% | -6% | -10.7% | 15.8% | -2.6% | 17.1%
O=C1OC(c2ccccc2)C=C1Nc1ccccc1 (stereo unspecified) | 9.55% | 12.4% | -3.05% | -12.1% | 17% | 9.4%
CCCCN(CCCC)S(=O)(=O)c1ccc(OCCOc2ccc(S(=O)(=O)N(CCCC)CCCC)cc2)cc1 | 10.7% | -1.4% | 15.2% | -12.4% | -5.1% | 7.75%
Nc1ccc(CC(=O)O)cc1 | 28.6% | -10.7% | -26.4% | -47.2% | 7.25% | 0.05%
CCOC(=O)c1ccc(NC(=S)NCc2cccnc2)cc1 | 11.6% | -3.25% | 24.6% | 4.95% | 22.2% | -6.7%
Cc1ccc(S(=O)(=O)NCCC(Cl)(Cl)Cl)cc1 | 21.6% | 6.8% | 1.05% | 1.2% | 38% | 27.7%
Cc1cc(NS(=O)(=O)c2ccc(Nc3c4ccccc4nc4c(C(=O)NCCN(C)C)cccc34)cc2)no1 | -37.8% | 3.4% | -41.5% | 11.9% | -22.7% | -14.6%
OC(Cc1cccc(=S)[nH]1)(c1ccccc1)c1ccccc1 | -7.35% | -7.25% | -9.25% | -37.9% | -1.8% | -26.3%

From PubChem BioAssay (NCI)
